In PubChem BioAssay AID463173 (ICCB-Longwood Screening Facility, Harvard Medical School, 2010):
Screen size: about 52,000 compounds; about 1,700 (3.3%) were called active. Many of the other results were omitted from the sample, so actives are more common in it than they were. Unmarked numbers belong to inactive results. No stated cut-off is given here; in the data, active means survival mostly below about 52% (no sharp cut-off); inactive means mostly above about 56%.

System: Wild type
Test: growth inhibition of S. aureus wild type versus tarO mutant, primary screen, teichoic acid synthesis inhibitors, RN4220, OD600 (AID 463173)
Conditions: S. aureus RN4220 wild type/DeltatarO growth, OD600, 18 h, hits give low values, screened at 18.75 µg/mL (by protocol)

| SMILES | survival |
| --- | --- |
| COc1cccc(NC(=O)Cn2c(=O)n(CCCCC(=O)NCc3ccc4c(c3)OCO4)c(=O)c3ccccc32)c1 | 92% |
| CCS(=O)(=O)N1CCC(NC(=O)c2ccccc2Cl)CC1 | 127% |
| Cc1c(Cl)cccc1NC(=O)Cn1cnc2nc3c(cc2c1=O)CCCC3 | 131% |
| CN1CCN(C(CNC(=O)c2ccc(F)cc2)c2ccc3c(c2)OCO3)CC1 (configuration not stated) | 70% |
| Cc1cn(C)c(CC(=O)N2CCN(c3ccc(F)cc3)CC2)c1C(=O)O | 133% |
| Cc1ccc(CCNC(=O)c2ccc(CSCc3ccc(C)cc3)o2)cc1 | 65% |
| Cc1ccc(N2CCN(C(=O)c3cn(C)c4ccc(S(=O)(=O)N5CCC(C)CC5)cc4c3=O)CC2C)cc1 (configuration not stated) | 126% |
| CCOc1ccc(C(=O)c2c(N)c(-c3nc(-c4ccc(OCC)cc4)cs3)c3ccccn23)cc1 | 103% |
| COc1ccc(-c2cnc(NCc3ccc(C)cc3)n2C)cc1 | 108% |
| Cc1ccccc1C(=O)Nc1sc2c(c1C(=O)N1CCCCC1)CCC(C)C2 (configuration not stated) | 36% |
| Cc1cccn2c(=O)cc(CSc3nnc(NC(=O)COc4ccc(F)cc4)s3)nc12 | -4% (active) |
| CCOc1ccc(-c2nnc(SCC(=O)c3ccc(F)cc3)n2-c2ccccc2)cc1 | 153% |
| CCc1nn(CC(=O)Nc2ccc(C)c(F)c2)c(=O)c2cc3cc(C)ccc3n12 | 109% |
| COc1ccc(CC(=O)Nc2ccc(-c3nc4ccccc4s3)c(C)c2)cc1 | 69% |
| Cc1cccc(NC(=O)CSC2=Nc3ccccc3C3=NC(CC(=O)NCc4cccs4)C(=O)N23)c1 (configuration not stated) | 81% |
| CCOC(=O)c1ccccc1NC(=O)CSc1nc(=O)[nH]c2c1CCC2 | 77% |
| CC(=O)Nc1ccc(NC(=O)CCNS(=O)(=O)c2cccc3nsnc23)cc1 | 89% |
| C#CCN1C(=O)C(O)(CC(=O)c2ccc(OC)c(OC)c2)c2cc(Br)ccc21 (configuration not stated) | 111% |
| Cc1nn(S(=O)(=O)c2ccc(F)cc2)c(C)c1S(=O)(=O)N1CCC(C)CC1 | -3% (active) |
| Cc1ccc(CNS(=O)(=O)c2ccc3[nH]c4c(c3c2)CCCC4)cc1 | 82% |
| CC(C)(C)C1CCc2c(sc(NC(=O)c3ccc(Cl)cc3)c2C(=O)NCc2ccco2)C1 (configuration not stated) | 95% |
| O=C(Cn1c(=O)nc(-c2ccccc2)c2ccccc21)NCCCc1ccccc1 | 60% |
| CCn1c(C(=O)N2CCC(C(=O)N3CCN(c4ccc(OC)cc4)CC3)CC2)cc2sccc21 | 62% |

| SMILES | survival |
| --- | --- |
| COc1ccc(CCNC(=O)c2cc(C)nc3c2c(C)nn3-c2ccccc2)cc1OC | 76% |
| CCOC(=O)c1cccnc1SCC(=O)N(CC)c1cccc(C)c1 | 70% |
| Cc1cccc(C)c1Nc1c(-c2ccccc2F)nc2cccc(C)n12 | 7% (active) |
| COc1cccc(Cn2c(SCC(=O)N(C)c3ccccc3)nc3ccccc32)c1 | -6% (active) |
| CC1=C(C(=O)Nc2ccccc2)C(c2ccncc2)n2nc(SCc3ccccc3F)nc2N1 (configuration not stated) | 106% |
| Cc1nnc(SCC(=O)N(C2CCCCC2)C2CCCCC2)[nH]c1=O | 117% |
| CCOC(=O)c1ccc(CN(Cc2ccc(OC)cc2)S(=O)(=O)c2cccc(C(F)(F)F)c2)cc1 | 73% |
| CC(C)CC(=O)Nc1ccc(C(=O)OCc2cc(=O)n3nc(C4CCCCC4)sc3n2)cc1 | 47% |
| O=C(NC1CC(=O)N(c2ccccc2)C1)c1ccc(S(=O)(=O)N2CCCC2)cc1 (configuration not stated) | 133% |
| COc1ccccc1CNC(=O)C1CCCN(S(=O)(=O)c2ccc3c(c2)oc(=O)n3C)C1 (configuration not stated) | 92% |
| CCOc1ccc(S(=O)(=O)NCC(c2ccc(N(C)C)cc2)N2CCc3ccccc32)cc1 (configuration not stated) | 22% |
| CCc1ccccc1Nc1nc2ccccc2n2cnnc12 | 147% |
| CN1CN2C(=O)N3CN(C)CN4C(=O)N(C1)C2C34 (configuration not stated) | 110% |
| CCCCN(Cc1ccco1)C(=O)c1cc2c(s1)-c1c(C)cccc1OC2 | 13% (active) |
| Cc1ccc(C(=O)/C=C/c2cn(CC(O)CN3CCCCCC3)c3ccccc23)cc1 (configuration not stated) | 28% (active) |
| CCCc1nn2c(=O)cc(COC(=O)c3ccccc3NC(=O)c3ccc(OCC)cc3)nc2s1 | 22% |
| Cc1cccc(N2C(=O)C(CC(=O)Nc3cccc(F)c3)N(CCc3ccncc3)C2=O)c1 (configuration not stated) | 84% |
| Cc1ccc(CCNC(c2ccc(F)cc2)c2nnc(-c3ccccc3Cl)o2)cc1 (configuration not stated) | 0% (active) |
| COc1ccc(S(=O)(=O)Nc2ccc(-c3cn4c(C)csc4n3)cc2)cc1 | 78% |
| CCOC(=O)C1CCCN(C(=O)c2nn(-c3ccc(OC)cc3)c(=O)c3c2c2ccccc2n3C)C1 (configuration not stated) | 125% |
| NC(=O)CSc1ncc2c(n1)-c1ccccc1N(Cc1cccc(F)c1)S2(=O)=O | 73% |
| CC(C)(C)c1ccc(Cn2c(Cc3ccccc3)nc3ccccc32)cc1 | -1% (active) |
| CCN(CC)CCn1c(-c2ccccc2)csc1=Nc1ccccc1 | 45% |

| SMILES | survival |
| --- | --- |
| COc1ccc(-c2noc(CSc3nnc(Cc4ccccc4)n3-c3cccc(C)c3)n2)cc1 | 67% |
| C#CC(C)(CC)NC(=O)Cn1nnc(-c2ccc(OCc3ccccc3C)cc2)n1 (configuration not stated) | 143% |
| CC(C)Cn1c(-c2cccc(Br)c2)nc2ccccc21 | 27% (active) |
| Cc1ccc(Cn2ccnc2SCC(=O)Nc2nnc(C)s2)cc1 | 65% |
| Cn1cc(S(=O)(=O)N2CCCCC2)cc1C(=O)NCc1ccc(Cl)cc1 | 88% |
| CC(C)CNc1nc(NC(C)(C)C)nc(Oc2ccc(=O)n(-c3ccccc3)n2)n1 | 84% |
| CCCCN1C(=O)C(O)(CC(=O)c2ccc(C(C)(C)C)cc2)c2ccccc21 (configuration not stated) | 3% (active) |
| CCc1ccc(NC(=O)c2ccc3oc(=O)n(Cc4ccccc4)c3c2)cc1 | 1% (active) |
| CCOc1ccc(CCNC(=O)CSCc2nc(-c3cccc(C)c3)oc2C)cc1OCC | 80% |
| CCN(CC)C(=O)C1CCN(Cc2ccccc2F)CC1 | 107% |
| COC(=O)C(CCSC)NC(=O)Cn1ncc2c([nH]c3ccccc32)c1=O (configuration not stated) | 47% |
| COc1ccc(C(=O)c2sc(Nc3cc(Cl)ccc3C)nc2N)cc1OC | 129% |
| CCc1ccc(-n2c(=O)c3c(C)c(C(=O)N(C)C)sc3n(CC(=O)Nc3cc(Cl)ccc3C)c2=O)cc1 | 129% |
| CSc1ncc(C(=O)NCc2ccc(C)cc2)c(-c2ccccc2)n1 | -2% (active) |
| CCN1CCN(CCCNC(=O)c2ccc3c(c2)sc2nc(-c4ccc(C)cc4)cn23)CC1 | 29% |
| Cc1ccc(-c2nn(CCC(N)=O)c(=O)c3ccccc23)cc1 | 65% |
| CCCCn1cnc2cc(NC(=O)c3cc(OC)c(OC)c(OC)c3)ccc21 | 79% |
| CCc1ccc(NC(=O)CC2C(=O)N(c3ccccc3)C(=O)N2C(C)C)cc1 (configuration not stated) | -6% (active) |
| COc1ccc2c(c1)c1c(c(=O)n(Cc3ccccc3)c(=O)n1CC(=O)Nc1ccc(C)cc1C)n2C | -4% (active) |
| COc1ccc(Nc2nnc(-c3ccc(C)c(S(=O)(=O)NCCO)c3)c3ccccc23)cc1C(N)=O | 70% |
| Cc1ccc(-c2nnc(Nc3ccc(Br)cc3)c3ccccc23)cc1S(=O)(=O)N1CCCCC1 | 89% |
| CC(C)(C)OC(=O)N1CCC(c2c(C(=O)NCc3ccccn3)cnn2-c2ccccc2Cl)CC1 | -6% (active) |
| Cc1cccc2sc(N3CCN(C(=O)CS(=O)(=O)c4ccc(F)cc4)CC3)nc12 | 73% |

| SMILES | survival |
| --- | --- |
| Cc1ccc(C)c(CN2CCCN(Cc3ccccc3C)S2(=O)=O)c1 | 76% |
| COc1ccc(NC(=O)CSC2=Nc3ccccc3C3=NC(CCC(=O)NCc4ccco4)C(=O)N23)cc1 (configuration not stated) | 60% |
| CCOc1ccc(NC(=O)CSc2nnc(-c3ccc(C)cc3)c(-c3ccc(C)cc3)n2)cc1 | 115% |
| Cc1cccc(Cc2c(C)nc3nc(SCc4ccccc4Cl)nn3c2C)c1 | -5% (active) |
| Cc1ccc(CNC(=O)Cn2c(=O)ccc3cc(S(=O)(=O)N4CCC(C)CC4)ccc32)cc1 | 10% (active) |
| CN(C)c1ccc(-c2nc(-c3cccs3)c(-c3cccs3)[nH]2)cc1 | 65% |
| COc1ccccc1-c1cc(C(=O)Nc2sc3c(c2C#N)CCCC3)no1 | 140% |
| CCOc1ccc(NC(=O)Cn2c(=O)n(Cc3ccccc3)c(=O)c3sc4ccccc4c32)cc1 | 78% |
| Cc1ccc(O)c(NC(=O)COCc2cc(-c3ccco3)on2)c1 | 87% |
| N#Cc1c(-n2ncnc2-c2ccccc2Cl)sc2c1CCCCC2 | 38% |
| CCN(CC)CCNc1ncnc2c1cnn2-c1cc(Cl)ccc1C | 98% |
| CCN1CCN(c2ncc3c(n2)CCN(Cc2ccc(Br)s2)C3)CC1 | 60% |
| CCOc1ccc(C(c2c(O)cc(C)n(Cc3ccco3)c2=O)N2CCN(C)CC2)cc1 (configuration not stated) | 66% |
| COc1ccc(NC(=O)N2CCN(S(=O)(=O)c3ccc4c(ccn4C)c3)CC2)c(OC)c1 | 87% |
| CCc1ccc(CNC(=O)c2cc3c(s2)-c2ccccc2OC3)cc1 | 95% |
| CN(C)CCNC(=O)C(=O)NCC(c1ccc2c(c1)OCO2)N1CCOCC1 (configuration not stated) | 73% |
| CCOc1cc(C(=O)NCCc2csc3nc(-c4ccccc4F)nn23)cc(OCC)c1OCC | 87% |
| O=C(COc1ccccc1)OCc1cc(=O)n2nc(-c3cccs3)sc2n1 | 75% |
| O=C(c1ccc(F)cc1)n1nc(-c2ccccc2)nc1NCc1ccc(F)cc1 | 19% |
| O=C(CC1(O)C(=O)N(CCc2ccccc2)c2ccc(Br)cc21)c1ccccc1O (configuration not stated) | 6% (active) |
| COc1ccc2nc3oc(C(=O)NCc4ccccc4OC)cc3cc2c1 | 88% |
| O=C(NCCc1csc(-c2cccc(F)c2)n1)c1ccco1 | 69% |
| CCCc1ccc(-c2ccc(C(=O)Oc3ccc(Br)cc3)cc2)nc1 | 140% |
